Compound activity as filed in PubChem BioAssay.
DAX1 inh-1: NR0B1 (DAX1) inhibition. HEK293 Gal4-DAX1 luciferase reporter, luminescence. hit rate 0.99% among 340,000. inhibition, % at 6.75 µM. AID 504766;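 active means inhibition above the mean over all tested compounds plus 3 SD, cut at about 4.2% in these data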;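 further: inhibition shows as a rise in luminescence from relieved DAX1 repression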
Target sequence (P51843 207-470 limits assumed): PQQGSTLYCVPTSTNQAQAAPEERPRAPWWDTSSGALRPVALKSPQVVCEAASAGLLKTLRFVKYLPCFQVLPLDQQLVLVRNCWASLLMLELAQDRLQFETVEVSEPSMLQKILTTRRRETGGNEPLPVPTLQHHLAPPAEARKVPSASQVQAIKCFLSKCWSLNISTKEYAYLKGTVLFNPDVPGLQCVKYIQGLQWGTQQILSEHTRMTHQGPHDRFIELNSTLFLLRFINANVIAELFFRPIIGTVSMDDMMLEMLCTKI
ssDAF12 agonist: activators of S. stercoralis DAF-12 nuclear receptor. HEK293 ssDAF-12/GRIP1 lit1-tk-luc reporter, luminescence; % of 3 µM dafachronic acid response. activation, % at 6.8 µM. hit rate 1% among 370,000;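 active means activation above the mean over all tested compounds plus 3 SD, cut at about 0.9% in these data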
hgDAF-12 ag: agonists of H. glycines DAF-12 nuclear receptor; hit rate 1.8% among 370,000; activation, % at 6.8 µM; AID 687014; HEK293 GAL4-hgDAF12 UAS-luciferase reporter, agonist luminescence; normalized to butyrate control;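 active means activation above a cutoff set at the mean of all screened compounds plus 3 SD, cut at about 10% in these data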
DAX1 inh-2: DAX1 (NR0B1) inhibition, primary screen; HEK293T StAR-luciferase reporter, SF-1/DAX-1 repression relief; inhibition, % at 6.8 µM; hit rate 1.1% among 370,000;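 active means inhibition above the mean over all tested compounds plus 3 SD, cut at about 3.6% in these data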;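 further: higher inhibition means more luminescence from relief of DAX-1 repression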
hcDAF-12 act: activators of H. contortus DAF-12 nuclear receptor. HEK293 hcDAF-12 lit1-tk-luc reporter, luminescence; 0% DMSO, 100% Δ7-dafachronic acid. activation, % at 6.8 µM. hit rate 1.4% among 370,000;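 active means activation above the mean of all tested compounds plus 3 SD, cut at about 5.5% in these data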
SMARCA2 act: increases SMARCA2 function in MMTV reporter cells. MG213 cells, MMTV-luciferase reporter, dexamethasone, overnight. hit rate 1% among 370,000. activation, % at 9.1 µM; in the data active means activation above about 7.8%
Each line names hits and unclear results; the compound was inactive in the other large screens. Shown are actives, neighbours in structure and some others; about 4.8% of the full set was active somewhere.

O=C(Nc1ccc(F)cc1F)c1csc(-c2ccncc2)n1	none
Cn1c(=S)[nH]c2ccccc21	DAX1 inh-1 4.7, hcDAF-12 act 5.9
COc1ccc(C(=O)C2(C(=O)NCc3ccccc3)CC(c3ccccn3)=NO2)cc1 (stereo not given)	none (no result: DAX1 inh-1)
CCCCc1nc2cc(C(=O)N3CCC(O)CC3)ccc2o1	ssDAF12 agonist 1.0, hgDAF-12 ag 11, hcDAF-12 act 6.2
CCNc1nc(-c2cc(C)n(Cc3ccco3)c2C)cs1	DAX1 inh-1 5.0
O=C(COc1ccccc1C(=O)NCc1ccccc1)Nc1ccc(I)cc1	none (no result: DAX1 inh-1)
CCOC(=O)OCC(=O)C1(O)CCC2C3CCC4=CC(=O)CCC4(C)C3C(O)CC21C (stereo not given)	none
CCC(C)N(C(=O)Cn1nc(Cc2ccncc2)c2ccccc2c1=O)C(C)CC (stereo not given)	none (no result: DAX1 inh-1)
O=C(Nc1cccnc1)c1cc(-c2ccc(Cl)cc2Cl)on1	DAX1 inh-1 6.7
Cc1c(C(=O)O)[nH]c2ccc([N+](=O)[O-])cc12	hcDAF-12 act 6.2 (no result: DAX1 inh-1)
CC(=O)c1ccc(N(C(=O)Cn2nnc(-c3ccccc3)n2)C(C(=O)NC2CCCCC2)c2ccccn2)cc1 (stereo not given)	none
O=C(Nc1ccccc1)N1CCC(c2ccccc2)C1 (stereo not given)	SMARCA2 act 7.8
O=C(O)c1ccc(-c2nc(-c3ccc(Cl)cc3Cl)cs2)cc1	none
Cc1sc2nc(COC(=O)CNC(=O)c3cc(F)ccc3F)[nH]c(=O)c2c1C	none (no result: DAX1 inh-1)
Cc1c(N=C2C=CC(=O)c3ccccc32)c(=O)n(-c2ccccc2)n1C	ssDAF12 agonist 1.4
CCCN(CCC)C(=O)Cn1c2ccccc2c2nc(=O)cc(C)n21	ssDAF12 agonist 1.1
CCOC(=O)c1c(C)oc2c1c(C=NCC1CCCO1)c(O)c1ccccc12 (stereo not given)	DAX1 inh-1 6.6
CN1[C@@H](Cc2ccccc2)COc2cccc(N3CCCC3)c2S1(=O)=O	none (no result: DAX1 inh-1)
Cc1ccc(NC(=S)NC2CCCC2)cc1C	none
CCOC(=O)C1CCN(C(=O)/C=C/c2ccccc2)CC1	hgDAF-12 ag 12
CC(C)(C)OC(=O)n1cc(-c2ccccc2)c2c(-c3ccccc3)c(O)ccc21	none (no result: DAX1 inh-1)
COc1cc(CNc2ccc3[nH]c(=O)[nH]c3c2)ccc1OCc1ccc(C)cc1	hgDAF-12 ag 11.5
O=C(Nc1ccccc1N1CCOCC1)c1cc2ccccc2o1	ssDAF12 agonist 1.3
CNS(=O)(=O)c1cn(CC(=O)NCc2cccc(OC)c2)cc1S(=O)(=O)NC	hcDAF-12 act 5.8
NC(Cc1ccc(Cl)cc1)c1csc(Nc2ccc(S(N)(=O)=O)cc2)n1 (stereo not given)	DAX1 inh-2 4.3 (no result: DAX1 inh-1)
CCN(CC)C(=O)CC[C@@H]1CC[C@]2(CCCN(Cc3ccccn3)C2)O1	none (no result: DAX1 inh-1)
Cc1ccc([N+](=O)[O-])cc1NC(=O)C1CCCC1	ssDAF12 agonist 5.5
O=C(Nc1cccc(Cl)c1)OCCN1CCCC12CCC(c1ccccc1)CC2 (stereo not given)	none (no result: DAX1 inh-1, DAX1 inh-2, SMARCA2 act)
Cc1ccccc1-c1nnc(SCC(=O)Nc2cccnc2Cl)o1	DAX1 inh-2 8.3
CCCC1CCC(c2nc(-c3cccnc3)no2)CC1 (stereo not given)	DAX1 inh-1 4.7
CNC(=O)C[C@@H]1CC[C@@H]2[C@H](COc3ccc(NC(=O)c4cccc(F)c4)cc3C(=O)N2C)O1	none (no result: DAX1 inh-1)
COc1ccc(N2CCN(Cc3nc4ccccc4n3C)CC2)cc1	ssDAF12 agonist 1.8
O=C(/C=C/c1cccc([N+](=O)[O-])c1)Nc1ccccn1	none
Cc1ccc2oc(-c3cccc(NC(=O)/C=C/c4cccc([N+](=O)[O-])c4)c3C)nc2c1	hcDAF-12 act 6.2
Cn1c(/N=C/c2cc(Cl)ccc2O)nc2ccccc21	ssDAF12 agonist 1.6, hcDAF-12 act 6.5 (no result: DAX1 inh-1)
O=C(NCC1COCCO1)C1CCN(S(=O)(=O)c2ccc(Br)s2)CC1 (stereo not given)	none (no result: DAX1 inh-1)
O=C(N[C@H](Cc1ccccc1)C(=O)NCC1CCCCC1)[C@H]1O[C@@H](n2ccc(=O)[nH]c2=O)[C@H](O)[C@@H]1O	none (no result: DAX1 inh-1)
Cc1cccnc1NC(=S)NC(=O)/C=C/c1ccco1	none
Cc1[nH]c2ccccc2c1CC(=O)Nc1ccc(N(C)c2cccnc2)c(-c2ccc(F)c(F)c2)c1	none (no result: DAX1 inh-1)
CCCC(=O)OC[C@H]1CN(C2CCCC2)S(=O)(=O)c2c(Oc3ccc(F)cc3)cccc2O1	none (no result: DAX1 inh-1)
CCOC(=O)c1ccc(-c2ccc3c(c2)CCC3)nc1C	hcDAF-12 act 5.6, SMARCA2 act 7.9
NS(=O)(=O)c1ccc(CNC(=S)NC2CCCC2)cc1	DAX1 inh-1 4.5
O=C(NCc1ccccc1)[C@@H]1CCCN1C(=O)[C@H]1CCCN1C(=O)c1ccc(F)c(F)c1	none (no result: DAX1 inh-1)
O=C(CSc1nnc(NC(=O)c2ccccc2F)s1)Nc1ccccc1F	hgDAF-12 ag 12.6
Cc1ccc(-n2c(SCc3cccc(F)c3)nc3ccccc3c2=O)cc1	none (no result: DAX1 inh-1)
N/C(=N\OC(=O)CCC1CCCC1)c1ccccc1	none
COC(=O)C1CN(Cc2ccccc2)CCS(=O)(=O)N1Cc1ccc(Cl)cc1 (stereo not given)	none (no result: DAX1 inh-1)
C[C@@H]1ON(C)[C@H]2C[C@H]3c4[nH]c5ccccc5c4CCN3C[C@@H]12	ssDAF12 agonist 1.4
CC1CC(C)CN(CCCNC(=O)c2ccc3nc(N4CCOCC4)sc3c2)C1 (stereo not given)	none
N=c1cc(C2(O)CCCCC2)n2c(nc3ccccc32)s1	hgDAF-12 ag 11, DAX1 inh-2 3.6
Cc1occc1-c1nnc(SCC(=O)Nc2ccccn2)n1-c1ccccc1	none (no result: DAX1 inh-1)
C=CS(=O)(=O)N(Cc1nnn(Cc2ccccc2)c1Br)[C@@H](CC(C)C)C(=O)OC	none (no result: DAX1 inh-1)
COC(=O)[C@]12C[C@H](CC(=O)NCC34CC5CC(CC(C5)C3)C4)C(=O)N(Cc3ccc4c(c3)OCO4)C1=C[C@H](C(C)(C)C)O[C@@H]2C	none (no result: DAX1 inh-1)
COc1ccc(C(=O)OCCCN(C)C2CN(Cc3cn(Cc4ccccc4Cl)nn3)S(=O)(=O)C2)cc1OC (stereo not given)	none (no result: DAX1 inh-1)
CC1CCC2(CCC(=O)N2CCCOC(=O)c2ccccc2)CC1 (stereo not given)	none (no result: DAX1 inh-1)
CC(=O)Nc1ccc(-c2csc(-c3cccnc3)n2)cc1	hgDAF-12 ag 10.7
N#Cc1c(Cl)c(Cl)c2nnc(-c3ccc(Br)cc3)n2c1Cl	ssDAF12 agonist 1.2 (no result: DAX1 inh-1)
COC(=O)C1=C(C)N(Cc2ccc(C(F)(F)F)cc2)C(=NCc2ccccc2C(F)(F)F)NC1c1ccc(C(F)(F)F)cc1 (stereo not given)	none (no result: DAX1 inh-1)
COc1ccc(C(=O)OCCN2CCN(C3CN(Cc4cn(Cc5cccc(F)c5)nn4)S(=O)(=O)C3)CC2)cc1OC (stereo not given)	none (no result: DAX1 inh-1)
Clc1cc2nc(-c3cccnc3Cl)[nH]c2cc1Cl	DAX1 inh-1 4.3, ssDAF12 agonist 1.1, hgDAF-12 ag 11, DAX1 inh-2 3.8, hcDAF-12 act 6.2
COC(=O)[C@]12C[C@H](CC(=O)N3CCSCC3)C(=O)N(Cc3ccc4c(c3)OCO4)C1=C[C@H](COCc1ccccc1)O[C@@H]2C	none (no result: DAX1 inh-1)
C[C@H](CO)N1C[C@H](C)[C@@H](CN(C)C(=O)Nc2cccc(Oc3ccccn3)c2)OCc2cn(nn2)CCCC1=O	none (no result: DAX1 inh-1)
CNC(=S)N(CCc1ccc(OC)c(OC)c1)C1CC(=O)N(c2ccccc2)C1=O (stereo not given)	DAX1 inh-1 5.0 (no result: ssDAF12 agonist, hgDAF-12 ag, DAX1 inh-2, hcDAF-12 act, SMARCA2 act)
CCOC(=O)c1[nH]c2ccccc2c1NC(=O)Nc1ccc(OC)cc1	ssDAF12 agonist 0.9
O=C1CCC(C(=O)OCC(=O)c2c[nH]c3ccccc23)=NN1	hcDAF-12 act 5.6
